Assay outcomes as filed in PubChem.
PNC assembly inh: perinucleolar compartment assembly inhibition | activity change (PNC), negative = inhibition, % at 10 µM | hit rate 3.1% among 140,000 | PC3M PTB-GFP, PNC prevalence imaging, 16 h; stronger effect = lower value;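 active = readout at or below -70, meaning at least 70% loss of cells showing the perinucleolar compartment, a nuclear body marking cancer cells; inconclusive = readout between -30 and a set limit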;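 note: plate controls were DMSO wells for no effect and camptothecin positive control wells for full effect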
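Compounds are pinned in duplicate onto adhered PC3M cells stably expressing GFP-tagged PTB and incubated 16 h at 37 C. Cells are then fixed, nuclei stained with Hoechst, and PNC-positive cells counted.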
HPGD block: inhibitors of human 15-hydroxyprostaglandin dehydrogenase (HPGD). P15428. purified HPGD, NADH fluorescence kinetic, PGE2 substrate. Potency, µM, for the others: top-dose activity change, negative = inhibition, hits mostly inhibitors. hit rate 4.3% among 150,000. AID 894; note: potency is the fitted concentration of half-maximal effect
Target sequence (P15428 whole entry, looked up): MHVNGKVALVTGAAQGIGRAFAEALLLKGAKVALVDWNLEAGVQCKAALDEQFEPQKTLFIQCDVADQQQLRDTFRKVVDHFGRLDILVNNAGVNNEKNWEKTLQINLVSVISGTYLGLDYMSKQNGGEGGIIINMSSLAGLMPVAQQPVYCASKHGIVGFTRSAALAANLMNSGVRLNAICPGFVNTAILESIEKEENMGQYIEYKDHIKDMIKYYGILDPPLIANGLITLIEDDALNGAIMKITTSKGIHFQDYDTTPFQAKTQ
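20 nM HPGD preincubated 15 min at room temperature with compound in 50 mM Tris-HCl pH 8, 0.01% Tween 20. Started with 1 mM NAD+ and 30 uM prostaglandin E2; NADH fluorescence (360/450 nm) read 5 times over 30-s intervals, last minus first.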
12-hLO inh: inhibitors of human 12-lipoxygenase (ALOX12); hit rate 0.12% among 150,000; purified 12-hLO, xylenol orange hydroperoxide absorbance; Potency, µM (titrated, usually from 57.1 µM), for inactives: at the top dose activity change, negative = inhibition, usual class: inhibitors; P18054; AID 1452; active = well fitted inhibition curve with a large enough effect; inconclusive = small, poorly fitted or top-dose-only effect; note: potency is the fitted concentration of half-maximal effect; nearly all actives have a fitted effect of over 55% in size
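Xylenol orange chromogenic assay: hydroperoxide from 12hLO oxidises Fe(II), giving red-shifted Fe(III)-XO absorbance. Conditions: 150 nM enzyme, 40 uM arachidonic acid, 25 mM Hepes pH 7.0, 0.01% Triton X-100, 30 min, room temperature.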
Lamin A splicing: modulators of lamin A splicing; AID 1487; hit rate 0.01% among 200,000; HeLa LMNA splicing GFP/RFP minigene ratio, 48 h; Potency, µM (highest dose often 46.1 µM), without a hit: at the top dose ratio change, negative = inhibition, usual class: inhibitors; active = well fitted inhibition curve with a large enough effect in the signal ratio, with a control signal flat, not every such curve was filed as active; inconclusive = small, poorly fitted or top-dose-only effect, or effect the other way, or a change in a side signal; the % refers to the signal ratio; note: potency is the fitted concentration of half-maximal effect
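S3 HeLa stable clones carrying a lamin A-EGFP splicing minigene plus DsRed2 were seeded at 600 cells/well in Opti-MEM with 2% FBS, pin-dosed and incubated 48 h at 37°C. Acumen cytometry (488 nm) gave the GFP/RFP total-intensity ratio.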
ALDH1A1 block: blocks purified human ALDH1A1 activity; hit rate 7.3% among 220,000; Potency, µM (doses to about 75.3 µM), for the others: at the highest dose activity, negative = inhibition, usual class: inhibitors; AID 1030; Purified ALDH1A1, NADH fluorescence, propionaldehyde substrate;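 note: potency is the fitted concentration of half-maximal effect; plate controls were no enzyme wells and a reference inhibitor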
Target sequence (P00352 whole entry, looked up): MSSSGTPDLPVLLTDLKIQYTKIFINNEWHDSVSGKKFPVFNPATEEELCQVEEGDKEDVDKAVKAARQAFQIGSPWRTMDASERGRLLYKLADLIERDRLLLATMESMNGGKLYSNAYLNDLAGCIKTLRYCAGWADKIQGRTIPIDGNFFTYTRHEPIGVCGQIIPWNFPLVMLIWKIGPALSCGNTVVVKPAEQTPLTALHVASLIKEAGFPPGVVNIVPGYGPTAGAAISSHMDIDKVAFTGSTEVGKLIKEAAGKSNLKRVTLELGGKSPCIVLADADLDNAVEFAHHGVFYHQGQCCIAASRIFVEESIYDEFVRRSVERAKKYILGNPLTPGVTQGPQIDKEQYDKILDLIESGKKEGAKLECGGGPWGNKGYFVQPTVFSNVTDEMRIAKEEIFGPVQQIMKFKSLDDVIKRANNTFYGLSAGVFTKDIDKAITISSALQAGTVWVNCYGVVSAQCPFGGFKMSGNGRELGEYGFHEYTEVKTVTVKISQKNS
* marks the source's active call; other numbers are inactive results; ? = inconclusive; . = no result shown; ! = not active in a repeat; [ ] = dose if it differs, or a comment. In the library only some 10% were active in any assay of this set; here they are far more common. Unless noted, calls come from the whole dose curve; as a rule, active = well fitted inhibition curve with a large enough effect (not every such curve was filed as active); inconclusive = small, poorly fitted or top-dose-only effect, or another doubt; inactive = no such curve, though single readings can be large or run the other way. Unless noted, % is set by controls: 0 for no effect and ±100 for the full control effect.

SMILES	PNC assembly inh	HPGD block	12-hLO inh	Lamin A splicing	ALDH1A1 block
NC(=O)c1ccc[n+](CC(=O)OCCC23CC4CC(CC(C4)C2)C3)c1	3.6	-7.2%	3.1%	16.8%	25.1µM*
CCOc1cccc2cc(C(=O)NCCC3=CCCCC3)c(=O)oc12	.	.	.	?	25.1µM*
CCC(OC(=O)c1cccs1)C(=O)NCc1ccco1 (configuration not stated)	-101.1*	-15.2%	5.5%	-11.6%	22.4µM*
CS(=O)(=O)N(CCC#N)Cc1ccco1	.	.	.	.	2.2%
CCn1c2ccc(C)cc2c2nnc(SCCN3CCOCC3)nc21	.	.	.	.	25.1µM*
CS(=O)(=O)N(Cc1ccco1)Cc1ccccc1Cl	25.2	?	1.9%	-0.7%	-4.7%
Cn1c(=O)c2c(nc(CN3CCN(C(=O)c4ccco4)CC3)n2Cc2ccc(Cl)cc2)n(C)c1=O	?	-6.4%	-4.0%	10.9%	14.1µM*
Fc1ccc(-c2noc3ncnc(NCCCN4CCN(c5ccccc5)CC4)c23)cc1	.	.	.	-4.9%[46 µM]	.
CCSC1(SCC)N=C(N)C2(C#N)C(c3ccc(OC)c(OC)c3OC)C12C#N (configuration not stated)	?	8.91µM*	-12.4%	?	?
CCCCCCN(C(=O)CCCCCN1C(=O)NC(c2ccccc2-c2ccccc2)C(C(=O)OCc2ccccc2)=C1C)C(C(=O)NCCCC)c1ccc(OCC(=O)OC)c(C(=O)OC)c1 (configuration not stated)	.	-12.0%	-9.0%	.	35.5µM*
C=CCn1c(-c2cccc(S(=O)(=O)N(CC)CC)c2)n[nH]c1=S	.	.	.	-12.9%[46 µM]	2.24µM*
S=C(Nc1ccc(Cl)cc1)Nc1cccc2cnccc12	-26.1	?	-6.8%	?	17.8µM*
O=C1SCC(c2ccccc2)=NN1Cc1ccccc1	-6.8	-20.7%	-1.7%	?	?
CCCOc1ccc(-c2nn(-c3ccccc3)cc2/C=C2\SC(N)=NC2=O)cc1	-7.8	?	-2.7%	-12.8%	11.8%
O=C(CCC(=O)c1ccc(Cl)cc1)OCC(=O)c1ccccc1	57.4	?	0.8%	-1.3%[0.0737 µM]	0.8%
CC(=O)C1=C(C)NC(SCC(=O)c2ccc(Cl)c(Cl)c2)=C(C#N)C1c1ccco1 (configuration not stated)	15.5	22.4µM*	?	-3.4%	2.82µM*
O=C(O)CSc1c2c(nc3cc(C(=O)N4CCCC4)ccc13)CCCC2	.	.	.	.	-4.6%
CC(N)=O	.	-28.9%	1.6%	?	-1.4%
CCCCCCC(=O)Nc1ccc(C(=O)N2CCCC2)cc1	?	3.98µM*	-11.0%	8.6%	?
Cc1nn(-c2ccccc2)c(C)c1NC(=O)Cc1cccs1	39.4	15.8µM*	0.0%	-6.4%	-4.1%
COc1ccc2[nH]c(=O)c(C(=O)O)cc2c1	.	.	.	0.0%[46 µM]	?
CCOCCOC(=O)C1=C(C)N(C)C(=O)NC1c1ccccc1Cl (configuration not stated)	-18.2	-3.5%	0.0%	6.1%	7.9%
COc1ccc(OC)c(/C=N/n2c(-c3n[nH]c4c3CCC4)n[nH]c2=S)c1	.	.	.	.	-4.1%
COc1cccc(N2CCN(CC(=O)C34CC5CC(CC(C5)C3)C4)CC2)c1	?	-7.5%	-1.7%	1.5%	15.8µM*
COc1cc(C2C(C#N)=C(C)NC3=C2C(=O)c2ccccc23)cc(OC)c1OC (configuration not stated)	-115.5*	-6.3%	-0.2%	?	2.8%
SMILES	PNC assembly inh	HPGD block	12-hLO inh	Lamin A splicing	ALDH1A1 block
O=P(O)(O)O	.	-7.0%	1.7%	22.3%	-5.2%
CCN(CC)C(=O)CSc1nnc(CCN)o1	-81.7*	0.3%	0.3%	3.5%	3.9%
CC(=O)C1=C(C)NC(SCC(=O)c2ccc(-c3ccccc3)cc2)=C(C#N)C1c1cccnc1 (configuration not stated)	84.1	-4.9%	-5.5%	?	-1.2%
C=C(C(=O)OC)C(NC(=O)OC)c1ccccc1 (configuration not stated)	.	-6.8%	.	.	4.4%
Cc1ccc(OCCOC(=O)c2sc(=S)n(C)c2C)cc1	.	.	.	.	-3.5%
COC(=O)N1CCC2(CC1)CN(C(=O)Nc1ccc(OC)cc1)C2	.	-2.3%	0.3%	.	3.4%
COc1ccccc1NC(=O)CC1Nc2ccccc2NC1=O (configuration not stated)	?	?	-11.8%	?	28.2µM*
Cc1cccc(CN2CCN(c3nc4nonc4nc3NC3CC3)CC2)c1	.	.	.	.	15.8µM*
Cc1ccc(/C=C/C(=O)NCc2cccs2)cc1	-15.6	14.1µM*	1.4%	5.2%	?
COc1ccc(S(=O)(=O)O/N=C2\CCSc3ccc(C)cc32)cc1	14.7	-7.3%	1.2%	-5.1%	7.08µM*
CCCCCn1c(=O)[nH]c2cc(C(=O)N3CCN(CC)CC3)ccc2c1=O	30.5	-12.0%	7.2%	8.5%	?
COc1ccc([N+](=O)[O-])cc1/C=N/Nc1nn[nH]n1	.	.	.	-13.0%[9.22 µM]	5.6%
CC(C)(C)c1cc(CNC2CS(=O)(=O)C[C@@H]2O)cc(C(C)(C)C)c1O (some centres not stated)	10.2	-3.1%	-26.5%	0.7%	12.6µM*
O=c1oc2ccccc2c(O)c1C=NCc1ccccn1	-29.3	?	4.5%	0.1%	28.2µM*
CCOc1ccccc1-n1nnnc1SCC(=O)Nc1cc2oc3ccccc3c2cc1OC	23.4	-8.0%	3.0%	5.2%	-4.6%
CCOc1ccc(S(=O)(=O)NN=C2CCN(C(C)=O)CC2)cc1	.	.	.	.	7.94µM*
O=Cc1ccc(C(=O)O)cc1	.	-10.4%	-0.7%	.	22.4µM*
CN(C)c1ccc(-c2nc(N(C)C)c3ccccc3n2)cc1	.	?	8.0%	12.6µM*	?
Fc1ccc(NC(=S)NCc2cccnc2)cc1	.	.	.	-19.9%[46 µM]	9.4%
CCN(CC)S(=O)(=O)c1ccc(N2C(=O)Nc3ccccc3N2O)cc1	53.8	-1.6%	1.6%	-18.0%	7.7%
CC(C)NCC#CCOc1ccc(Cl)cc1	.	.	.	.	2.38µM*
c1ccc(-c2ccccc2-c2nc(-c3cccnc3)no2)cc1	-101.4*	-23.2%	0.0%	-10.0%	?
O=C(CSc1nc2ccccc2nc1Cc1ccc(Cl)cc1)N1CCCc2ccccc21	.	.	.	-15.9%[46 µM]	.
Cn1c(=O)c2c(ncn2CC(=O)Nc2cccc(S(=O)(=O)Nc3ccccc3F)c2)n(C)c1=O	.	.	.	21.5%[46 µM]	7.94µM*
Clc1cccc(-c2nnc3n2CCCCC3)c1	.	.	.	6.3%[46 µM]	2.6%
C=CCn1c(=S)[nH]c2sc3c(c2c1=O)CCC3	-109.3*	31.6µM*	?	?	11.2µM*
O=C(COc1ccccc1)Nc1ccc2nc(SCC(=O)N3CCOCC3)sc2c1	.	.	.	-13.0%[46 µM]	.
O=C(C1Cc2ccccc2CN1S(=O)(=O)c1ccc(F)cc1)N1CCCCC1 (configuration not stated)	47.6	5.3%	-4.4%	-3.3%	7.0%
